NPC1 promoter act: NPC1 promoter activation; 320,000 compounds, 2.4% hits; Huh7 NPC1 promoter luciferase reporter, 24 h; Potency, µM (highest dose often 9.22 µM), hits mostly activators; also: nearly all actives have a fitted effect of over 60% in size
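Luminescence read-out of NPC1 promoter-driven luciferase in stably transfected Huh7 cells; compounds delivered in DMSO and left 24 h at 37C, 5% CO2, qHTS titration format.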
Rab9 promoter act: activates the Rab9 promoter. Huh7 Rab9 promoter-luciferase reporter, luminescence, 24 h. Potency, µM (highest dose often 9.22 µM), actives largely listed as activators. 320,000 compounds, 2.8% hits; also: nearly all actives have a fitted effect of over 60% in size
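Luciferase signal after 10 min detection reagent at ambient indicates Rab9 promoter upregulation; stably transfected Huh7 cells were treated 24 h with compound in DMSO at 37 °C, 5% CO2.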
FLuc modulator: counter-screen for miR-21 project: firefly luciferase inhibitors or activators; purified FLuc, Km substrates, luminescence inhibition; P08659; 360,000 compounds, 6.9% hits; Potency, µM (highest dose often 57.5 µM), hits mostly inhibitors; also: nearly all actives have a fitted effect of over 55% in size
Target sequence (P08659 whole entry, looked up): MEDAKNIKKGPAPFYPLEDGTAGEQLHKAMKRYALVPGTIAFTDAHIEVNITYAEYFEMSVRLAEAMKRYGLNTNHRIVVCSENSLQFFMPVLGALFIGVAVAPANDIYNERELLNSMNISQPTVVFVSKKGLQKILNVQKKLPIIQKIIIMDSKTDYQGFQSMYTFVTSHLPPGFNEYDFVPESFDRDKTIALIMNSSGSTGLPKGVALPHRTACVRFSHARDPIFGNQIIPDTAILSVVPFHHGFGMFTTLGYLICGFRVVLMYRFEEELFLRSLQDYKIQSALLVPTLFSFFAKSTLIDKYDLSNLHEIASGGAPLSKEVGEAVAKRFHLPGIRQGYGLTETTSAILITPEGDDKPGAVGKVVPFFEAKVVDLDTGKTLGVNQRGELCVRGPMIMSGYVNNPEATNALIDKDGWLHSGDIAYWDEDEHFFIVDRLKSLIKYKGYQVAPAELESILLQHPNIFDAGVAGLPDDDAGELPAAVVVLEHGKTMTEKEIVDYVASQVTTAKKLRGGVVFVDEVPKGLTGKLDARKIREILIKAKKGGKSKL
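Biochemical qHTS of compounds, final roughly 60 µM downward over six points, against 10 nM purified firefly luciferase using Km concentrations of substrates (10 uM D-luciferin, 10 uM ATP) in Tris acetate pH 7.5 buffer; luminescence output.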
SMN2 splice enh: enhancers of SMN2 splice variant expression. Potency, µM (doses to about 46.1 µM), usual class: activators. AID 1458. HEK293 SMN2-luciferase splicing reporter, luminescence, 30-36 h. 210,000 compounds, 2.8% hits; also: nearly all actives have a fitted effect of over 55% in size
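qHTS luciferase splicing reporter: luminescence rises when SMN2 exon 7 is included in transfected HEK293 cells. Compound exposure lasted 30-36 h at 37C, with 4.5 mM final sodium butyrate as control, followed by a ONE-Glo read.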
KinaseGlo FLuc: counter-screen: inhibitors of Kinase-Glo firefly luciferase | Kinase-Glo luciferase, ATP luminescence, 8 min | Potency, µM (series often up to 38.3 µM), hits mostly inhibitors | 200,000 compounds, 0.28% hits; also: nearly all actives have a fitted effect of over 60% in size
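Inhibition of Kinase-Glo luciferase light generation was assessed at 10 uM ATP in pH 7.2 imidazole buffer, with luminescence measured after eight minutes at ambient temperature.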
Hits are given with their value; i = inactive; ? = inconclusive; nt = no result given; [ ] = remark or other dose. The list is not random: actives were taken first. Their share in the collection is about 7.3%. Calls follow the shape of the dose curve; as a rule, active = well fitted curve in the direction sought with a large enough effect; inconclusive = small, poorly fitted or top-dose-only effect, or another doubt; inactive = no such curve, though single readings can be large; an effect the other way counts as inactive or inconclusive.

SMILES	NPC1 promoter act	Rab9 promoter act	FLuc modulator	SMN2 splice enh	KinaseGlo FLuc
C[C@H](NC(=O)CNC(=O)[C@@H](NC(=O)[C@H](Cc1ccccc1)NC(=O)CNC(=O)CNC(=O)[C@@H](N)Cc1ccccc1)[C@@H](C)O)C(=O)N[C@@H](CCCN=C(N)N)C(=O)N[C@@H](CCCCN)C(=O)N[C@@H](CO)C(=O)N[C@@H](C)C(=O)N[C@@H](CCCN=C(N)N)C(=O)N[C@H](CN)CCCCN	nt	nt	nt	i	nt
NS(=O)(=O)c1ccc(N/C=C\C(=O)c2ccncc2)cc1	i	i	i	nt	i
COc1cccc(CNc2nccn(-c3cc(C)cc(C)c3)c2=O)c1	nt	nt	i	nt	nt
COc1ccc2nc(Nc3ccccc3OC)sc2c1	1.1µM	0.35µM	0.48µM	2.8µM	11µM
COc1cc(CNCc2ccccn2)ccc1OCc1ccc(Cl)c(Cl)c1	i	i	17µM	i	i
Cc1nc(N2CCOCC2)c2nc(-c3ccccc3)n(CCN(C)C)c2n1	nt	nt	nt	i	i
CCOC(=O)N1CCC(Nc2ncnc3c2cnn3-c2ccc(Cl)cc2)CC1	?	?	?	i	i
CN(C)C(=O)CCc1nc(-c2ccc(C(C)(C)C)cc2)no1	2.5µM	3.2µM	5.4µM	i	i
CCCCCCN	nt	nt	nt	i	nt
N/C(=N\OC(=O)c1ccc(Cl)cc1)c1[nH]ncc1Br	?	3.16µM	0.135µM	nt	nt
CC(C)CCNC(=O)c1cccc(C(=O)NCCC(C)C)c1	i	i	i	i	i
COc1cccc(NC(=O)CNC(=O)Cn2c(C)cc3ccccc3c2=O)c1	nt	nt	i	i	nt
CCC(=O)c1ccc(OCc2ccc(C(=O)OC)o2)c(OC)c1	i	i	i	i	i
C/C(=N\NC(=O)c1ccc(O)cc1)c1ccc(N2CCOCC2)cc1	i	i	?	nt	nt
COc1ccc(-c2cn3ccccc3n2)cc1	0.56µM	0.4µM	0.76µM	nt	nt
Cc1ccc(C(=O)Nc2ccc(-c3nc4ccccc4s3)cc2C)cc1C	nt	nt	?	i	nt
CCCC(=O)c1ccc(N2CCCC2)c(F)c1	i	?	15µM	i	i
CCCCN1CSC(=S)N(Cc2ccccc2)C1	nt	nt	nt	i[9.22 µM]	i[7.66 µM]
O=C(N/N=C/c1cn(-c2ccccc2)nc1-c1ccc(F)cc1)c1ccc2c(c1)OCO2	i	i	4.26µM	i	i
CCOC(=O)c1cc(S(=O)(=O)N2CCN(c3ccc(OC)cc3)CC2)[nH]n1	nt	nt	i	nt	nt
COC(=O)C1=CN(c2cccc(C)c2)C=C(C(=O)OC)C1c1cc(OC)c(O)c([N+](=O)[O-])c1	i	i	17µM	i	i
COc1ccc(-c2nc3ccccc3n3c(-c4ccccc4)c4c(=O)n(C)c(=O)n(C)c4c23)cc1OC	nt	nt	i	i	nt
Cc1c(/C(O)=C2\C(=O)C(=O)N(CCN(C)C)C2c2ccccc2)cnn1-c1ccccc1 (centres undefined)	i	i	17µM	nt	nt
CCOc1cc(NC(=S)Nc2cccc(OC)c2)c(OCC)cc1NC(=O)C1CC1	i	i	15.1µM	i	i
O=c1[nH]c(SCc2ccccc2)nc2ccsc12	i	i	16.9µM	?	i
SMILES	NPC1 promoter act	Rab9 promoter act	FLuc modulator	SMN2 splice enh	KinaseGlo FLuc
Cc1cc2nc(-c3ccc(SCC(=O)Nc4nccs4)nc3)[nH]c2cc1C	3.5µM	2.5µM	?	?	i
CCN(CC)c1ccc(CN(C(=O)c2cc(=O)c3ccccc3o2)C2CCS(=O)(=O)C2)cc1 (centres undefined)	nt	nt	i	i	nt
O=C(/C=C/c1cccs1)c1ccc(Br)cc1	i	i	4.8µM	i	i
O=C(O)CN1C(=O)/C(=C/c2ccc(N3CCCCC3)o2)SC1=S	i	i	11µM	nt	nt
O=C(O)c1ccc(CSc2nnc(-c3ccccc3Br)o2)cc1	i	i	24µM	nt	nt
CC(=O)Oc1ccccc1/C=C/c1nc2ccccc2c(=O)o1	?	?	15.1µM	nt	nt
O=C(NCc1ccco1)c1cccc(NC(=O)c2ccco2)c1	i	i	i	i	i
O=C(CSc1nccn1-c1ccccc1)Nc1nc2ccccc2s1	nt	nt	23.9µM	nt	nt
COc1cccc(Cn2c(CNC(=O)c3cc([N+](=O)[O-])ccc3Cl)nc3cccnc32)c1	nt	nt	i	nt	nt
O=C(COc1ccc(Br)cc1Br)NC(=S)Nc1cccc(CO)c1	0.35µM	0.45µM	3.8µM	18µM	i
Nn1c(SCC(=O)NC(=O)Nc2ccc3c(c2)OCCO3)nnc1C1CC1	i	?	19µM	?	i
COc1cc(OC)cc(C(=O)NNC(=O)c2ccc3ccccc3n2)c1	i	i	?	nt	nt
CCOC(=O)C(C(=O)Nc1nc2ccccc2s1)C1CCCCC1 (centres undefined)	i	i	i	i	i
COc1ccc2c(c1)CN([C@H](C)[C@@H]1CC[C@@H]3[C@H]4CC[C@H]5C[C@@H](O)CC[C@@]5(C)[C@H]4CC[C@]31C)CO2	nt	nt	nt	i[9.22 µM]	i[7.66 µM]
O=C(Nc1ccc(NC(=O)c2ccccc2Cl)cc1)c1cccnc1	i	i	i	nt	nt
C=C(C)[C@@H]1CC[C@]2(C(=O)O)CC[C@]3(C)[C@H](CCC4[C@@]5(C)CC[C@H](O)C(C)(C)[C@@H]5CC[C@]43C)[C@@H]12 (some centres undefined)	nt	nt	nt	i	nt
COc1ccc2c(c1)C(=O)[C@H](OC(=O)NCc1ccco1)[C@@H](c1ccc(OC)c(Br)c1)O2	nt	nt	nt	i	i
Cc1ccc2nc(-c3ccc(NC(=O)c4ccccc4S(C)(=O)=O)cc3)sc2c1	nt	nt	21µM	nt	nt
COc1ccc(CNC(=O)C2=C(C)C(=O)OC23CCCCC3)cc1	nt	nt	i	nt	nt
O=C(Nc1ccc2c(c1)CCC2)c1cc(F)cc(F)c1	2.5µM	1.4µM	3µM	nt	nt
Cc1ccccc1SCC(=O)NNC(=O)c1ccccc1O	i	i	24µM	nt	nt
CCOc1ccc(-c2ccc(NS(=O)(=O)c3cc(C)ccc3OC)cc2)nn1	nt	nt	i	nt	nt
Clc1ccc(-c2cnn3c(-c4ccncc4)ccnc23)cc1	0.501µM	0.355µM	0.953µM	3.16µM	i
COc1ccc(/C(N)=N/OC(=O)c2cccc([N+](=O)[O-])c2)cc1	i	i	19µM	?	i
Cc1cccc(NC(=O)Cn2c(=O)n(CCC(=O)N3CCc4ccccc4C3)c(=O)c3ccccc32)c1	nt	nt	i	i	nt
SMILES	NPC1 promoter act	Rab9 promoter act	FLuc modulator	SMN2 splice enh	KinaseGlo FLuc
Fc1ccccc1CSc1nc2ccccc2[nH]1	1.78µM	1.26µM	2.39µM	5.62µM	?
CCOC(=O)C1CCCN(c2ncnc3c2nnn3C)C1 (centres undefined)	nt	nt	i	nt	nt
CCCCCN=c1ccn(Cc2ccccc2)c2ccccc12	nt	nt	nt	nt	i
CCOc1ccccc1CNS(=O)(=O)c1cnc(N)nc1	nt	nt	i	nt	nt
c1csc(-c2nnc(-c3ccc(N4CCOCC4)cc3)o2)c1	0.35µM	0.63µM	1.2µM	1.3µM	i
CC(C)CC(=O)Nc1ccc(-c2cn3ccsc3n2)cc1	1.41µM	0.562µM	1.2µM	10µM	i
COc1ccc(Nc2nc(N)nc(CSc3nc(C)cc(C)n3)n2)cc1	i	i	i	nt	i
COc1ccc(-c2cc3ccc(OCc4nn[nH]n4)cc3oc2=O)cc1OC	i	i	15µM	i	i
Cc1csc2nc(COC(=O)c3ccc(NC(=O)C(C)Oc4ccccc4)cc3)cc(=O)n12 (centres undefined)	nt	nt	i	nt	nt
Cc1ccc(-c2cc(C(=O)Nc3nn[nH]n3)c3ccccc3n2)cc1	i	i	3.79µM	i	i
CC(C)(C)c1ccc(C(=O)Nc2cccc(C(=O)N3CCOCC3)c2)cc1	1.26µM	0.891µM	0.536µM	nt	nt
O=C(NN=C1CCCCCC1)c1cc2ccccc2cc1O	i	i	17µM	nt	nt
Nc1ncnc2c1ncn2[C@H]1O[C@@H](CO)[C@@H](O)[C@H]1N	nt	nt	nt	i[9.22 µM]	i[7.66 µM]
COc1cccc(C2C(C(=O)Nc3cccnc3)=C(C)Nc3nc(SCc4ccccc4)nn32)c1 (centres undefined)	nt	nt	i	i	nt
